According to publication PMC4081100, “A DNA-binding-site landscape and regulatory network analysis for NAC transcription factors in Arabidopsis thaliana”:

Assays:
Assay in all cases: universal protein binding microarray (PBM); transcription factors of Arabidopsis thaliana; high values mean tight binding
Settings in all cases: protein: recombinant; tags: GST; chain copies: 2; dsDNA, one strand shown
GST-ANAC092(1-176) = target: T1, GST-ANAC092(1-176) (Arabidopsis thaliana, UniProt Q9FKA0 1-176)
T1 sequence: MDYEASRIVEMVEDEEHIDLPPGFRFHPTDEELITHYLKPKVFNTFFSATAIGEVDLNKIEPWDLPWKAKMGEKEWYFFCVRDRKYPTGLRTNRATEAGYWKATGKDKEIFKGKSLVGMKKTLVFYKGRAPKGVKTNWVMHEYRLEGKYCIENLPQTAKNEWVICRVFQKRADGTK
Method in brief: (§1)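 Binding is expressed as the normalised enrichment score (E-score). Proteins carrying a GST tag, whether NAC-domain, full-length or DNA-binding-domain forms, were induced in cells, and zinc acetate was added for zinc-finger proteins. After purification on glutathione–Sepharose 4B and quantification by A280 or anti-GST western blot, each was applied in duplicate at 200 to 500 nM final to custom all-10-mer Agilent 4 × 180K arrays made double-stranded by primer extension. Gapped and ungapped 8-mers were scored.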

GST-NTL6(1-168) = GST-NTL6(1-168) (Arabidopsis thaliana, UniProt Q9SCK6 1-168)
Method in brief: as §1

GST-ANAC019 NAC domain = target: T2, GST-ANAC019 NAC domain (Arabidopsis thaliana, UniProt Q9C932 14-162)
T2 sequence: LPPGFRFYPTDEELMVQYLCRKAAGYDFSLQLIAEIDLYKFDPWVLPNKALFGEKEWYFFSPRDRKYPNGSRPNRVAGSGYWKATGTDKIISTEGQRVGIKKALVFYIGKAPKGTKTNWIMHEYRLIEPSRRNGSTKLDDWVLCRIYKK
Method in brief: as §1

GST-ANAC055(1-171) = target: T3, GST-ANAC055(1-171) (Arabidopsis thaliana, UniProt Q9LDY8 1-171)
T3 sequence: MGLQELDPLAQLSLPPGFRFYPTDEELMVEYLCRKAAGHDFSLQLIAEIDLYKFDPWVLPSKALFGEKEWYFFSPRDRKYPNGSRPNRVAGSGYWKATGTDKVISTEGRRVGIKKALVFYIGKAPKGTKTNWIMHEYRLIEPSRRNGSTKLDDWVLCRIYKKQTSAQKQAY
Method in brief: as §1

GST-ATAF1 NAC domain = target: T4, GST-ATAF1 NAC domain (Arabidopsis thaliana, UniProt Q39013 7-158)
T4 sequence: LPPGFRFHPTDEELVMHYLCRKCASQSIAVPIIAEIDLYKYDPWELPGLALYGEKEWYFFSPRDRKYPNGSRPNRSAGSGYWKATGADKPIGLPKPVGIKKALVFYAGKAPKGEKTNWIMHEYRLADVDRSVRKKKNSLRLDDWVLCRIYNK
Method in brief: as §1

[1] = target: T5, GST-ANAC092(1-285) full length (Arabidopsis thaliana, UniProt Q9FKA0 1-285)
T5 sequence: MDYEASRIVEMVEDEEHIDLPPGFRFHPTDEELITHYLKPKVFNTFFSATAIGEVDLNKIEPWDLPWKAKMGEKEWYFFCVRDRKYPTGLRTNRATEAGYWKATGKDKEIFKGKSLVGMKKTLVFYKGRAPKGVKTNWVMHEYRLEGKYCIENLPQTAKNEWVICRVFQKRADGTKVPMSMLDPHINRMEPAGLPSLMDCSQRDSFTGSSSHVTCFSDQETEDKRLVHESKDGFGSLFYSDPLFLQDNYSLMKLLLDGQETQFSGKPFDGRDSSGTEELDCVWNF
Method in brief: as §1

GST-NAP(1-166) = target: T6, GST-NAP(1-166) (Arabidopsis thaliana, UniProt O49255 1-166)
T6 sequence: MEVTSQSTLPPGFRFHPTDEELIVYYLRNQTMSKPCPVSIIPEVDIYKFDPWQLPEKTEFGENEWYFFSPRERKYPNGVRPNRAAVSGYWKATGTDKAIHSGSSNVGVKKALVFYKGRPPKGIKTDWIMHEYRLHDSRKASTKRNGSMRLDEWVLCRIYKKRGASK
Method in brief: as §1

GST-NST2(1-184) = target: T7, GST-NST2(1-184) (Arabidopsis thaliana, UniProt Q9M274 1-184)
T7 sequence: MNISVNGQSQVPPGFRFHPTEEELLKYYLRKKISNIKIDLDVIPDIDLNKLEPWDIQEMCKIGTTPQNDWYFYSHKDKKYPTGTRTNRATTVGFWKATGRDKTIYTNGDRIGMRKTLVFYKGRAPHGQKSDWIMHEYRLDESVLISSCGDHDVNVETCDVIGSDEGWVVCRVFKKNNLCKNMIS
Method in brief: as §1

GST-SND1(1-203) = target: T8, GST-SND1(1-203) (Arabidopsis thaliana, UniProt Q9LPI7 1-203)
T8 sequence: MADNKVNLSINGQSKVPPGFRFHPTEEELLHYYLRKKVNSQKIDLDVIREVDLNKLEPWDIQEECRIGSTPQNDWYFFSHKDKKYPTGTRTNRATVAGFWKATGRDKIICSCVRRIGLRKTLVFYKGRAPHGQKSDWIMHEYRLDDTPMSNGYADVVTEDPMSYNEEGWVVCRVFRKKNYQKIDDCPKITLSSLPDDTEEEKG
Method in brief: as §1

GST-VND3 NAC domain = target: T9, GST-VND3 NAC domain (Arabidopsis thaliana, UniProt Q9FH59 12-162)
T9 sequence: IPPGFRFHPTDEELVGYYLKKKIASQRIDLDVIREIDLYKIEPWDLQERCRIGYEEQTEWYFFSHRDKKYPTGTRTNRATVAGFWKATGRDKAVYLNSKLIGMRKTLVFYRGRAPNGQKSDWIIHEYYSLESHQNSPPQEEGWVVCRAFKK
Method in brief: as §1

GST-VND7 NAC domain = target: T10, GST-VND7 NAC domain (Arabidopsis thaliana, UniProt Q9C8W9 9-158)
T10 sequence: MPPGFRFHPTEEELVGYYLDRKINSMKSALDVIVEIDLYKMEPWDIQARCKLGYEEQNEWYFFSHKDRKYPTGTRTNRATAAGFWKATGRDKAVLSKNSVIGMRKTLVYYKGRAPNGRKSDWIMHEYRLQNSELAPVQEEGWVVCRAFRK
Method in brief: as §1

GST-NTL8 NAC domain = target: T11, GST-NTL8 NAC domain (Arabidopsis thaliana, UniProt Q9XIN7 14-156)
T11 sequence: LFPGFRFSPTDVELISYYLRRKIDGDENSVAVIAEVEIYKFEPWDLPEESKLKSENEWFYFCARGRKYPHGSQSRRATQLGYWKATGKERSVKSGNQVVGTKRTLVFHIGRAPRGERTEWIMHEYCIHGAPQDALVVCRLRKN
Method in brief: as §1

Chain of GST-NTL6(1-168) (Q9SCK6 1-168): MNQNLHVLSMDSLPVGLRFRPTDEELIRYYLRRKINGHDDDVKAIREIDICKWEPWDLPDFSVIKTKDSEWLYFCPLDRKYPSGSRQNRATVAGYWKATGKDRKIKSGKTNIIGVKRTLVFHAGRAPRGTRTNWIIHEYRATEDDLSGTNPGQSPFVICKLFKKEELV

Sequence | binding signal (GST-ANAC092(1-176)) | binding signal (GST-NTL6(1-168)) | binding signal (GST-ANAC019 NAC domain) | binding signal (GST-ANAC055(1-171)) | binding signal (GST-ATAF1 NAC domain) | binding signal [1] | binding signal (GST-NAP(1-166)) | binding signal (GST-NST2(1-184)) | binding signal (GST-SND1(1-203)) | binding signal (GST-VND3 NAC domain) | binding signal (GST-VND7 NAC domain) | binding signal (GST-NTL8 NAC domain)
AAACGTGT | 0.424 E-score | 0.0946 E-score | 0.269 E-score | 0.33 E-score | 0.339 E-score | 0.435 E-score | 0.249 E-score | 0.275 E-score | 0.214 E-score | 0.328 E-score | 0.306 E-score | 
ACGTTTTC | 0.382 E-score | 0.196 E-score | 0.248 E-score | 0.304 E-score | 0.336 E-score | 0.401 E-score | 0.29 E-score | 0.32 E-score | 0.322 E-score | 0.303 E-score | 0.327 E-score | 0.225 E-score
ACGCAACT | 0.472 E-score | 0.105 E-score | 0.477 E-score | 0.433 E-score | 0.416 E-score | 0.472 E-score | 0.478 E-score | 0.39 E-score | 0.422 E-score | 0.462 E-score | 0.462 E-score | 0.0824 E-score
ACACGCTA | 0.484 E-score | 0.0935 E-score | 0.16 E-score | 0.193 E-score | 0.116 E-score | 0.49 E-score | 0.194 E-score | 0.4 E-score | 0.438 E-score | 0.079 E-score | 0.104 E-score | 
ACGTTTCC | 0.411 E-score | 0.141 E-score | 0.312 E-score | 0.343 E-score | 0.327 E-score | 0.432 E-score | 0.354 E-score | 0.255 E-score | 0.381 E-score | 0.347 E-score | 0.359 E-score | 0.439 E-score
CGAGGAAA | 0.0746 E-score | 0.138 E-score | 0.0533 E-score | 0.139 E-score | 0.152 E-score | 0.131 E-score | 0.0581 E-score | 0.0987 E-score | 0.17 E-score | 0.155 E-score | 0.173 E-score | 0.442 E-score
ACGGAAGC | 0.299 E-score | 0.0877 E-score | 0.436 E-score | 0.374 E-score | 0.289 E-score | 0.298 E-score | 0.236 E-score | 0.257 E-score | 0.209 E-score | 0.385 E-score | 0.266 E-score | 
ACGTAATC | 0.464 E-score | 0.0901 E-score | 0.453 E-score | 0.411 E-score | 0.38 E-score | 0.462 E-score | 0.443 E-score | 0.356 E-score | 0.424 E-score | 0.427 E-score | 0.44 E-score | 
GTAAGGAA | 0.259 E-score | 0.486 E-score | 0.23 E-score | 0.193 E-score | 0.239 E-score | 0.29 E-score | 0.268 E-score | 0.271 E-score | 0.35 E-score | 0.231 E-score | 0.236 E-score | 0.392 E-score
GAACACGC | 0.382 E-score | 0.0566 E-score | 0.289 E-score | 0.237 E-score | 0.19 E-score | 0.427 E-score | 0.248 E-score | 0.205 E-score | 0.158 E-score | 0.138 E-score | 0.174 E-score | 
ACGTAAGC | 0.42 E-score | 0.133 E-score | 0.453 E-score | 0.406 E-score | 0.352 E-score | 0.449 E-score | 0.428 E-score | 0.298 E-score | 0.368 E-score | 0.437 E-score | 0.431 E-score | 0.205 E-score
ACACGATA | 0.38 E-score | 0.127 E-score | 0.324 E-score | 0.261 E-score | 0.267 E-score | 0.417 E-score | 0.183 E-score | 0.27 E-score | 0.266 E-score | 0.273 E-score | 0.248 E-score | 
